{"source": "PubChem BioAssay AID504332", "about": "(National Center for Advancing Translational Sciences (NCATS), 2011)", "note": "Where “and” joins values, the source holds several entries; their conditions need not be identical. Identical values can stand only once. Among all 350,000 compounds or so, about 31,000 (8.9%) were called active. About 15% were inconclusive and are not listed. Calls follow the shape of the dose curve; as a rule, active = well fitted inhibition curve with a large enough effect; inconclusive = small, poorly fitted or top-dose-only effect; inactive = no such curve, though single readings can be large or run the other way. Many of the other results were omitted from the sample, so actives are more common in it than they were. Some structures have more than one record in an assay (separate samples or runs), and their calls can disagree. % is scaled to controls: 0 for no effect and ±100 for the full control effect; potency is read from the fitted curve at half-maximal effect.", "data": [{"target": "Histone-lysine N-methyltransferase EHMT2 (Homo sapiens) (UniProt Q96KQ7)", "sequence (Q96KQ7 913-1193 limits assumed)": "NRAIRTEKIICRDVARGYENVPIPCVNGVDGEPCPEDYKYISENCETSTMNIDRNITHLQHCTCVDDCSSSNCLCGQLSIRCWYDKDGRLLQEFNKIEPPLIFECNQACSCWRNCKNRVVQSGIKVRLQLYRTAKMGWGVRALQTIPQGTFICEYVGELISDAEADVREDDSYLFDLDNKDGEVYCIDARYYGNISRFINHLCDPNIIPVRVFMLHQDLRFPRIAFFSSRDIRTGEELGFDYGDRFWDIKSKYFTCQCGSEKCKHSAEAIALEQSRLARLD", "assay": "qHTS Assay for Inhibitors of Histone Lysine Methyltransferase G9a; also: nearly all actives have a fitted effect of over 75% in size", "conditions": "G9a H3K9 monomethylation, AlphaScreen, 2 h; series mostly up to 59 µM; activity, negative = inhibition: at the top concentration", "procedure,_shortened": "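AlphaScreen read-out: biotin-H3K9 peptide (500 nM) methylation by 20 nM enzyme with 20 uM SAM, 2 h at room temperature after 15 min compound preincubation; anti-monomethyl H3K9 antibody plus donor/acceptor beads, 10 min dark.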", "values": [{"smiles": "CCN1C(=NCCc2cccnc2)N[C@@H](c2ccccc2)[C@H](C(=O)OC)[C@H]1C", "activity, negative = inhibition": "-5.2% [at 12.7 µM] (inactive)"}, {"smiles": "O=C(COC(=O)CNC(=O)C1CCCCC1)Nc1cccc(F)c1", "activity, negative = inhibition": "-1.37% [at 12.7 µM] (inactive)"}, {"smiles": "Cc1ccc2nc(SCC(=O)N3CCN(c4ccccc4)CC3)nc(=O)n2c1", "activity, negative = inhibition": "-0.43% [at 0.501 µM] (inactive)"}, {"smiles": "CC(=O)Nc1cccc(NC(=O)CSc2nccn2Cc2ccc3c(c2)OCO3)c1", "activity, negative = inhibition": "6.93% (inactive)"}, {"smiles": "Cc1ccnc(SCC(N)=O)n1", "activity, negative = inhibition": "-0.326% [at 102 µM] (inactive)"}, {"smiles": "COc1ccc(C2=NS(=O)(=O)N(C)C(C(=O)NC(C)c3ccccc3)=C2)cc1", "note": "(stereo not given)", "Potency": "inactive and 14.1 µM (active)"}, {"smiles": "Cc1ccc(S(=O)(=O)Nc2nc(CN3CCOCC3)nc3sc(C)c(C)c23)cc1", "activity, negative = inhibition": "19.1% [at 2.33 µM] (inactive)"}, {"smiles": "CCOc1ccccc1C(=O)NCC(c1ccc(N(C)C)cc1)N1CCCC1", "note": "(stereo not given)", "activity, negative = inhibition": "2.29% [at 12.7 µM] (inactive)"}, {"smiles": "Cc1ccc2[nH]c(=O)c(CN(CCCN(C)C)C(=O)Nc3cccc(Cl)c3)cc2c1", "activity, negative = inhibition": "9.59% (inactive)"}, {"smiles": "CCN(CC)c1ccc(NC(=O)CN2C(=O)c3cccnc3Oc3ccc(Cl)cc32)c(C)c1", "Potency": "2.82 µM (active)"}, {"smiles": "CC(C)C(=O)Nc1ccc2oc(=O)ccc2c1", "activity, negative = inhibition": "10.8% [at 102 µM] (inactive)"}, {"smiles": "O=C(NNc1ccccn1)c1ccc(Cl)nc1", "Potency": "3.55 µM (active)"}, {"smiles": "O=C(/C=C/c1ccc([N+](=O)[O-])o1)NNC(=O)c1ccc(F)cc1", "activity, negative = inhibition": "4.33% [at 102 µM] (inactive)"}, {"smiles": "CCCN1CCN(CCCNC(=O)c2ccc3nc(Cc4ccccc4)oc3c2)CC1", "activity, negative = inhibition": "4.53% (inactive)"}, {"smiles": "Cn1c(=O)c2sccc2n2c(CCC(=O)NCc3ccccc3Cl)nnc12", "activity, negative = inhibition": "-1.25% (inactive)"}, {"smiles": "O=c1cc(CO)oc(C(Nc2cccc([N+](=O)[O-])c2)c2ccccn2)c1O", "note": "(stereo not given)", "Potency": "0.794 µM (active)"}, {"smiles": "Cc1ccccc1-c1nc2scc(CCNC(=O)C(=O)Nc3ccc(F)cc3F)n2n1", "activity, negative = inhibition": "5.22% (inactive)"}, {"smiles": "Cc1cc(Cl)ccc1OCCCC(=O)Nc1cccc(-n2cnnn2)c1", "activity, negative = inhibition": "-4.08% [at 102 µM] (inactive)"}, {"smiles": "CCNC(=O)c1cc2n(n1)CCCN(Cc1ccc(C)cc1)C2=O", "activity, negative = inhibition": "-1.49% [at 12.7 µM] (inactive)"}, {"smiles": "CC(C)Cn1c(C2CC(=O)N(c3ccccc3Cl)C2)nc2ccccc21", "note": "(stereo not given)", "activity, negative = inhibition": "-0.0323% (inactive)"}, {"smiles": "COc1ccc(CNc2nc(-c3ccc(Cl)cc3)nn2S(=O)(=O)c2ccc(C)cc2)cc1", "activity, negative = inhibition": "8.34% (inactive)"}, {"smiles": "CC1=C(c2ccc(C)c(C)c2)S(=O)(=O)NC1=NCc1ccccc1Cl", "activity, negative = inhibition": "-30.7% (inactive)"}, {"smiles": "CCn1nc(NC(=O)c2ccco2)c2cc3ccc(C)cc3nc21", "Potency": "50.1 µM (active)"}, {"smiles": "COc1ccc(S(=O)(=O)c2c[nH]c(=S)[nH]c2=O)cc1Cl", "Potency": "79.4 µM (active)"}, {"smiles": "CCOc1ccc(CNCc2c(C(=O)O)c(C)n(Cc3cccc(OC)c3)c2C)cc1OC", "activity, negative = inhibition": "2.42% (inactive)"}, {"smiles": "Cc1cccc(-n2cnc(C(=O)Nc3cccnc3)c2)n1", "activity, negative = inhibition": "-4.43% [at 102 µM] (inactive)"}, {"smiles": "COc1ccc(Cc2nc3ccc(C(=O)NCc4ccc(OC)cc4OC)cc3o2)cc1", "activity, negative = inhibition": "3.04% (inactive)"}, {"smiles": "Cc1nnc(SCc2cccc(Cl)c2)n(N)c1=O", "activity, negative = inhibition": "6.28% [at 102 µM] (inactive)"}, {"smiles": "CS(=O)(=O)c1ccc2c(c1)SC1=NC(=O)/C(=C/c3ccco3)C(=N)N12", "Potency": "50.1 µM (active)"}, {"smiles": "COc1cc(C(=O)NCC(c2ccc(Cl)cc2)N2CCOCC2)cc(OC)c1OC", "note": "(stereo not given)", "activity, negative = inhibition": "10.8% (inactive)"}, {"smiles": "COc1ccc2oc(=O)cc(CN3CCOCC3)c2c1", "activity, negative = inhibition": "20.4% [at 0.501 µM] (inactive)"}, {"smiles": "COC(=O)[C@@]12CCCN1[C@H](c1ccc(-c3ccc(F)cc3)c(OC)c1)[C@H]1C(=O)N(C)C(=O)[C@H]12", "activity, negative = inhibition": "17.2% [at 2.33 µM] (inactive)"}, {"smiles": "CCOc1ccc(Nc2nc(Cc3nnc(SCC(=O)NC4CCCC4)n3C)cs2)cc1", "Potency": "28.2 µM (active)"}, {"smiles": "COc1ccc(C(=O)COC(=O)CCCC(=O)Nc2cc(C(F)(F)F)ccc2Cl)cc1", "activity, negative = inhibition": "2.92% (inactive)"}, {"smiles": "CN(CCc1ccccn1)C1CCCN(S(=O)(=O)c2ccccc2Cl)C1", "note": "(stereo not given)", "activity, negative = inhibition": "-5.52% [at 102 µM] (inactive)"}, {"smiles": "CC(=O)c1ccc(OCCCC(=O)Nc2ccc(C)c(S(=O)(=O)N3CCOCC3)c2)cc1", "Potency": "50.1 µM (active)"}, {"smiles": "O=C(Nc1ccccc1F)c1ccc(S(=O)(=O)N2CCCCCC2)cc1", "activity, negative = inhibition": "62.1% [at 12.7 µM] (inactive)"}, {"smiles": "CN1/C(=C\\C(=O)c2oc3ccccc3c2N)C(C)(C)c2ccccc21", "activity, negative = inhibition": "-56.3% (inactive)"}, {"smiles": "COc1ccc(/C=N/Nc2ccccc2C(=O)O)cc1", "Potency": "79.4 µM (active)"}, {"smiles": "CC(C)CNC(=S)NNC(=O)c1nn(C)cc1Cl", "activity, negative = inhibition": "20.3% (inactive)"}, {"smiles": "CCN(CC)CCOc1ccc2c(c1)C(=NNC(=O)c1ccccn1)c1cc(OCCN(CC)CC)ccc1-2", "Potency": "22.4 µM (active)"}, {"smiles": "COc1cc2c(cc1OC)C(c1ccncc1)CC(=O)N2", "note": "(stereo not given)", "activity, negative = inhibition": "-34% [at 2.33 µM] (inactive)"}, {"smiles": "CCCn1c(=N)c(C(=O)NCc2ccccc2)cc2c(=O)n3cccc(C)c3nc21", "activity, negative = inhibition": "0.45% (inactive)"}, {"smiles": "CN=c1scc(-c2cc(OC)ccc2OC)n1/N=C/c1c(C)[nH]c2ccccc12", "Potency": "12.6 µM (active)"}, {"smiles": "O=C1/C(=C\\Nc2ccccc2)CCN1c1ncccn1", "Potency": "50.1 µM (active)"}, {"smiles": "Nc1nonc1-n1nnc(C(=O)N/N=C/c2c[nH]c3ccccc23)c1-c1ccccc1", "activity, negative = inhibition": "96.6% [at 102 µM] (inactive)"}, {"smiles": "COc1cccc(Cn2cnc3c([N+](=O)[O-])c(C)c(C)cc32)c1", "activity, negative = inhibition": "-11.2% [at 102 µM] (inactive)"}, {"smiles": "COc1ccccc1NC(=O)C1=C(C)Nc2ncnn2C1c1ccc(C)o1", "note": "(stereo not given)", "activity, negative = inhibition": "-42.2% [at 12.7 µM] (inactive)"}, {"smiles": "CC(C)Sc1oc(-c2cccs2)nc1S(=O)(=O)c1ccc(Cl)cc1", "activity, negative = inhibition": "12.9% (inactive)"}, {"smiles": "O=C(Nc1ccc(S(=O)(=O)NCC2CCCO2)cc1)c1ccc(F)cc1", "note": "(stereo not given)", "activity, negative = inhibition": "-3.3% [at 102 µM] (inactive)"}, {"smiles": "CC1CCCN(Cc2c(O)ccc3c(=O)c(Oc4ccc(C(C)(C)C)cc4)c(C(F)(F)F)oc23)C1", "note": "(stereo not given)", "activity, negative = inhibition": "-6.89% (inactive)"}, {"smiles": "CCn1c(=O)c(=O)n(CC)c2cc(N3CCCCC3)c(NC(=O)c3ccc(Cl)cc3)cc21", "activity, negative = inhibition": "1.91% [at 12.7 µM] (inactive)"}, {"smiles": "NS(=O)(=O)c1ccc(CNC(=O)c2cccc(S(=O)(=O)N3CCc4ccccc43)c2)cc1", "activity, negative = inhibition": "15.2% [at 2.33 µM] (inactive)"}, {"smiles": "Cc1c(C(=O)N2CCOCC2)[nH]c2ccc(OCc3ccccc3)cc12", "activity, negative = inhibition": "-37.5% [at 12.7 µM] (inactive)"}, {"smiles": "Cc1cccnc1NC(=O)CSc1nnc(COc2ccc(C(C)C)cc2)n1C", "activity, negative = inhibition": "-14% [at 102 µM] (inactive)"}, {"smiles": "CCOC(=O)CSc1nc2c(c(=O)n(C)c(=O)n2C)n1Cc1ccccc1F", "activity, negative = inhibition": "2.47% [at 102 µM] (inactive)"}, {"smiles": "CCOc1ccc(NC(=O)CN(C)C(=O)c2cccc(S(=O)(=O)N3CCCC3)c2)cc1OCC", "activity, negative = inhibition": "-27.5% [at 102 µM] (inactive)"}, {"smiles": "O=C(/C=C/c1c(Cl)cccc1Cl)NCc1ccccc1", "activity, negative = inhibition": "21.8% [at 102 µM] (inactive)"}, {"smiles": "O=C(Nc1ccc(O)c(-c2nc3ccccc3o2)c1)c1ccc(-c2cccc(Cl)c2)o1", "activity, negative = inhibition": "57.4% (inactive)"}, {"smiles": "Cc1cc(N2C(=O)C(=O)/C(=C(/O)c3ccc(Cl)cc3)C2c2cccc(Br)c2)no1", "note": "(stereo not given)", "activity, negative = inhibition": "-2.11% (inactive)"}, {"smiles": "COc1cccc(NC(=S)NCc2ccco2)c1", "activity, negative = inhibition": "-8.68% (inactive)"}, {"smiles": "Cc1ccc(NC(=O)COC(=O)CCc2nc3ccccc3n2-c2ccccc2)c(C)c1", "activity, negative = inhibition": "19.1% (inactive)"}, {"smiles": "COc1cccc(CNC(=O)Cc2csc3nc(-c4ccccc4)cn23)c1", "activity, negative = inhibition": "5.25% (inactive)"}, {"smiles": "COc1ccccc1CNS(=O)(=O)c1cc(Br)cc2c1N(C(C)=O)C(C)C2", "note": "(stereo not given)", "activity, negative = inhibition": "2.53% (inactive)"}, {"smiles": "COc1ccc(NC(=O)CN(C)C(=O)c2cccc(S(=O)(=O)N3CCN(c4ccccc4)CC3)c2)cc1", "activity, negative = inhibition": "-46.2% [at 102 µM] (inactive)"}]}]}
